40 molecules from PubChem BioAssay (EPA / NIEHS) can be followed below.

The source made the active and inactive calls. How the source made its calls: active means hit-call score of the fitted dose curve at least 0.9, where 1 is the maximum; inactive means score below 0.9.

Sequence of Bile acid receptor (Homo sapiens) (Q96RI1 whole entry, looked up): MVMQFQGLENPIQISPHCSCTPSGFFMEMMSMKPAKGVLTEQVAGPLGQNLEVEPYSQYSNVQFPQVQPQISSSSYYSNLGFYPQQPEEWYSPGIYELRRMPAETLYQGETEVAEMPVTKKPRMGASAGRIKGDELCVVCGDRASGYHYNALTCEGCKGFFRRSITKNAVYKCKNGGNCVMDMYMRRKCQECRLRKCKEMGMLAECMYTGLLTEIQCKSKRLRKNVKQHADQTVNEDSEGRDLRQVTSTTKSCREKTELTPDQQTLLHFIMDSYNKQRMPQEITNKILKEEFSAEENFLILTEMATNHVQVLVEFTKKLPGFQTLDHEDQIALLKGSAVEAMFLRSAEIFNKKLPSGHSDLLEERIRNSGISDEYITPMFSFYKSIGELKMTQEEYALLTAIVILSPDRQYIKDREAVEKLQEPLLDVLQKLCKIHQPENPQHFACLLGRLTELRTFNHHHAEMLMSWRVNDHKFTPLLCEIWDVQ

This test addresses Bile acid receptor (Homo sapiens) (UniProt Q96RI1). As to the kind of experiment: ATG_IR1_CIS: Attagene CIS-FACTORIAL HepG2 Assay for human Nuclear Receptor Subfamily 1 Group H Member 4 (NR1H4), IR1 submotif (AID 2282946). Conditions: IR1 reporter transcription, actives raise or lower the signal. Here is the method:
ATG_CIS is a cell-based, multiplexed-readout assay that uses HepG2, a human liver cell line, with measurements taken at 24 hours after chemical dosing in a 24-well plate.ATG_IR1_CIS is one of 52 assay component(s) measured or calculated from the ATG_CIS assay. It is designed to make measurements of mRNA induction, a form of inducible reporter, as detected with fluorescence intensity signals by Reverse transcription polymerase chain reaction (RT-PCR) and Capillary electrophoresis technology.Data from the assay component ATG_IR1_CIS was analyzed into 1 assay endpoint. This assay endpoint, ATG_IR1_CIS, was analyzed with bidirectional fitting relative to DMSO as the negative control and baseline of activity. Using a type of inducible reporter, measures of mRNA for gain or loss-of-signal activity can be used to understand the reporter gene at the transcription factor-level as they relate to the gene NR1H4. Furthermore, this assay endpoint can be referred to as a primary readout, because this assay has produced multiple assay endpoints where this one serves a reporter gene function. To generalize the intended target to other relatable targets, this assay endpoint is annotated to the nuclear receptor intended target family, where the subfamily is non-steroidal.
Human liver HepG2 cells are transiently transfected with multiple reporter transcription units (MRTUs) in 6-well plates using FuGene 6 reagent (Roche; 3 ml FuGene/1 mg DNA). The MRTU constructs are regulated by a cis-regulating element (promoter). […] A major difference between the CIS and TRANS system is that in CIS activities of endogenous TFs are measured, whereas the TRANS assay evaluates changes in activities of exogenous, chimeric NR-Gal4 proteins. […] At the end of 24 hour incubation, total RNA was isolated using TriZol reagent (Invitrogen). The isolated RNA is then reverse-transcribed using oligo(dT) primer and Mo-MLV reverse transcriptase (Invitrogen) with DNAse I (Ambion) treatment for 30 min. The one-tenth of the produced cDNA was amplified by PCR using Taq DNA polymerase (Invitrogen) and two reporter sequence-specific primers. The PCR products were fluorescently labeled by primer extension with 6-arboxyfluorescein (6-FAM) 5'-labeled reporter sequence-specific primer (2 min at 95 C, 20 s at 68 C and 10 min at 72 C) and these products were digested with 5U of HpaI (New England Biolabs) for 2h at 37 C. The fragments were purified using Qiaquick PCR columns (Qiagen), analyzed on an ABI 3130xL genetic analyzer (Applied Biosystems) with peak positions identified by using a set of X-rhodamine (ROX)-labeled MapMarker1000 molecular weight standards (BioVentures). The raw capillary electrophoresis data was processed using Attagraph software (Attagene).
Consider `O=C1OC(=O)c2c(Cl)c(Cl)c(Cl)c(Cl)c21`, for which the molecule was called inactive.

Turning to `OCC#CCO`, the outcome was inactive.

Regarding `Oc1c(Cl)cc(Cl)c(Cl)c1Cc1c(O)c(Cl)cc(Cl)c1Cl`, the call was inactive.

Consider `C=C1CC[C@H](O)C/C1=C/C=C1\CCC[C@]2(C)[C@@H]([C@H](C)/C=C/[C@H](C)C(C)C)CC[C@@H]12`, for which the result was inactive.

As for `C[Si]1(C)O[Si](C)(C)O[Si](C)(C)O1`, the call was inactive.

In the case of `C=Cc1ccc(C(C)(C)C)cc1`, the molecule was classed as inactive.

For the molecule `O=C(O)CCCCCCCCCCCC(=O)O`, the result was inactive.

For the molecule `COc1cc(Cl)c(OC)cc1N`, the molecule was called inactive.

As for `Cc1cc(=O)oc2cc(N(C)C)ccc12`, the result was inactive.

For `C=C(C)C(=O)OCCOCCOCCOCCOC(=O)C(=C)C`, the molecule was classed as inactive.

As to `CCC(Cl)C(Cl)C(Cl)CC(Cl)C(Cl)C(C)Cl` (stereo not given), the AC50 (as a rule, the concentration giving half of the maximal activity seen) is 10.5 µM (active).

Turning to `C=C(C)C(=O)OCC(CC)(COC(=O)C(=C)C)COC(=O)C(=C)C`, the call was inactive.

In the case of `CC(=O)O[C@H]1C[C@@H]2CC[C@@]1(C)C2(C)C`, the outcome was inactive.

`c1ccc2[nH]cnc2c1`: the molecule was classed as inactive.

Turning to `CC=Cc1ccc(OC)c(OC)c1`, the call was inactive.

In the case of `Cc1ccc(S(N)(=O)=O)cc1`, the call was inactive.

In the case of `CC(C)CC(C)CC(O)CC(C)C` (stereo not given), the molecule was called inactive.

`Cc1cc(S(=O)(=O)O)ccc1N=Nc1c(O)ccc2ccccc12`: the molecule was called inactive.

Regarding `COC(C)(C)CC(C)=O`, the call was inactive.

As for `COC(C)(C)CCCC(C)CC=O` (stereo not given), the molecule was classed as inactive.

With `CC(=O)OCCCc1ccccc1`, the molecule was classed as inactive.

For `CSCCC=O`, the molecule was called inactive.

In the case of `CCOc1ccccc1O`, the molecule was called inactive.

Regarding `COc1cccc(OC)c1O`, the outcome was inactive.

Consider `CCCCCc1ccco1`, for which the half-maximal activity concentration (AC50) was 105 µM (active).

As to `COc1cc(CCC(C)=O)ccc1O`, the outcome was inactive.

As for `C=C(CC(=O)O)C(=O)O`, the call was inactive.

Take `CN(C)CCOc1ccc(/C(=C(/CCCl)c2ccccc2)c2ccccc2)cc1`: the molecule was called inactive.

As for `Cc1ccc(N)c(S(=O)(=O)O)c1`, the outcome was inactive.

Consider `C/C=C(\C)C(=O)OCCc1ccccc1`, for which the call was inactive.

As for `C=C1C[C@]23C[C@@]1(O)CC[C@H]2[C@@]12C=C[C@H](O)[C@@](C)(C(=O)O1)[C@H]2[C@@H]3C(=O)O`, the outcome was inactive.

For `CCCCOC(=O)CCCCCCCC(=O)OCCCC`, the call was inactive.

As for `CC(C)(C)C1=CC(=O)C(C(C)(C)C)=CC1=O`, the molecule was called inactive.

On to `Cc1ncc[nH]1`, for which the outcome was inactive.

On to `CC1(C)COCN1`, for which the molecule was called inactive.

For the molecule `CCCCCCCCc1ccc(S(=O)(=O)O)cc1`, the AC50 was 175 µM (active).

With `CC1CCC(C(C)C)C(O)C1` (stereo not given), the molecule was classed as inactive.

As for `C1=CC2C3C=CC(C3)C2C1` (stereo not given), the call was inactive.

`CCCCCCOC(=O)CCC`: the result was inactive.

With `O=C1CCCC=CCCCCCCCCCC1`, the molecule was classed as inactive.
